The nature of assay [1]: BSK_3C_VCAM1: BioMAP Diversity Plus: 3C Assay for Vascular cell adhesion molecule 1 (VCAM1) Biomarker Activity (AID 2282999). The note with it: BioMAP 3C HUVEC, VCAM1 ELISA, cytokine-stimulated; actives raise or lower the signal. The method, boiled down: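 Human umbilical vein endothelial cells were dosed with compound for 24 h, after which cell-surface VCAM-1 was quantified by ELISA. Bidirectional curve fitting used DMSO as negative control and activity baseline.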
In general terms: In an ELISA, binding on a coated surface is turned into a signal by an enzyme label.

Assay [2] in a line: BSK_4H_Eotaxin3: BioMAP Diversity Plus: 4H Assay for Eotaxin 3 Biomarker Activity (AID 2283000).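 Further: CCL26 protein level quantified by ELISA in parallel with SRB cytotoxicity check.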 The note with it: primary human endothelial cells (HUVEC); actives raise or lower the signal. The method, boiled down:
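Endothelial primary cells (human umbilical vein) exposed to compound for 24 h. ELISA detection of Eotaxin-3.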

In assay [3] the target is human Peroxisome Proliferator-activated Receptor delta (PPARd), PPARD (gene 5467) (UniProt Q03181). The experiment in a line: ATG_PPARd_TRANS: Attagene TRANS-FACTORIAL HepG2 Assay for human Peroxisome Proliferator-activated Receptor delta (PPARd) (AID 2283002; active means hit-call score of the fitted dose curve at least 0.9, where 1 is the maximum). The method, boiled down:
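Multiplexed trans-activation format: HepG2 liver cells expressing exogenous NR-Gal4 chimeras and GAL4-UAS reporters were exposed for 24 h. Reporter mRNA was detected by RT-PCR with capillary electrophoresis fluorescence; activity fitted as gain of signal relative to DMSO.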

Assay [4] can be described thus: BSK_3C_Proliferation: Cell Proliferation Assessment in the BioMAP Diversity Plus: 3C Assay (AID 2283006). The following applies: primary human endothelial cells (HUVEC). The method, boiled down:
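Read-out is total protein by SRB absorbance at 560 nm, taken as a proxy for relative cell number. Primary human umbilical vein endothelium cultured below confluence was dosed for 48 h, TCA-fixed and SRB-stained; curves were fitted bidirectionally versus DMSO.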

Assay [5] concerns the target Peroxisome proliferator-activated receptor gamma (Homo sapiens) (UniProt P37231). Put plainly: ATG_PPARg_TRANS: Attagene TRANS-FACTORIAL HepG2 Assay for human Peroxisome Proliferator-activated Receptor-gamma (PPARg) (AID 2283007; active means hit-call score of the fitted dose curve at least 0.9, where 1 is the maximum). The method, boiled down:
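Human hepatoma HepG2, transient MRTU transfection, 24 h treatment. mRNA reporter signal by RT-PCR plus capillary electrophoresis, fluorescence detection; fitted for increase over DMSO negative control.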

Assay [6] addresses Nuclear receptor subfamily 1 group I member 2 (Homo sapiens) (UniProt O75469). Put plainly: ATG_PXR_TRANS: Attagene TRANS-FACTORIAL HepG2 Assay for human Pregnane X Receptor (PXR) (AID 2283008; active means hit-call score of the fitted dose curve at least 0.9, where 1 is the maximum). The method, boiled down: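 Measures mRNA induction of a GAL4-UAS-driven reporter in human HepG2 cells transiently expressing PXR fused to Gal4, following 24 h treatment. DMSO served as negative control and baseline.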

For assay [7], the target named is Retinoic acid receptor RXR-alpha (Homo sapiens) (UniProt P19793). Put plainly: ATG_RXRa_TRANS: Attagene TRANS-FACTORIAL HepG2 Assay for human Retinoid X Receptor alpha (RXRa) (AID 2283012; active means hit-call score of the fitted dose curve at least 0.9, where 1 is the maximum). The method, boiled down:
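Transient transfection of human HepG2 with multiple GAL4-UAS reporter constructs; 24 h compound exposure; total RNA isolated, reverse-transcribed, PCR-amplified, 6-FAM labelled, HpaI-cut, resolved by capillary electrophoresis. Positive-direction fit versus DMSO.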

The target in assay [8] is human Retinoid X Receptor beta (RXRb), RXRB (gene 6257) (UniProt P28702). Put plainly: ATG_RXRb_TRANS: Attagene TRANS-FACTORIAL HepG2 Assay for human Retinoid X Receptor beta (RXRb) (AID 2283013; active means hit-call score of the fitted dose curve at least 0.9, where 1 is the maximum). The method, boiled down:
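Transfect HepG2 with GAL4-UAS multi-reporter constructs (chimeric NR-Gal4, TRANS format); dose compound 24 h; isolate RNA, RT-PCR, FAM primer extension, HpaI digest; quantify by capillary electrophoresis; positive direction vs DMSO.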

Read-out in assay [9]: E-selectin (Homo sapiens) (UniProt P16581)
The experiment in a line: BSK_3C_Eselectin: BioMAP Diversity Plus: 3C Assay for Eselectin Biomarker Activity (AID 2283015).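 Further: cell surface E-selectin protein quantified by ELISA 24 h after dosing.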 The note with it: primary human endothelial cells (HUVEC); actives raise or lower the signal. The method, boiled down: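 Human vascular endothelium from umbilical vein is exposed to test chemicals for 24 h. E-selectin levels are read by ELISA and compared with DMSO controls.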

Read-out in assay [10]: Interleukin-1 alpha (IL1a), IL1A (gene 3552)
Put plainly: BSK_BE3C_IL1a: BioMAP Diversity Plus: BE3C Assay for Interleukin-1 alpha (IL1a) Biomarker Activity (AID 2283016). The note with it: primary human bronchial epithelial cells; actives raise or lower the signal. The method, boiled down: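 BE3C primary human bronchial epithelium; cpd 24 h; IL-1a by ELISA; bidirectional fit vs DMSO; parallel SRB (0.1% SRB, 10% TCA fix, 560 nm) for cytotoxicity.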

Read-out in assay [11]: Monocyte Chemoattractant Protein-1 (MCP1), CCL2 (gene 6347)
The experiment in a line: BSK_3C_MCP1: BioMAP Diversity Plus: 3C Assay for Monocyte Chemoattractant Protein-1 (MCP1) Biomarker Activity (AID 2283017). The note with it: primary human endothelial cells (HUVEC); actives raise or lower the signal. The method, boiled down: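 Endothelial cells from human umbilical vein are dosed with chemical, cultured 24 h, then assayed for MCP-1 by ELISA; both increases and decreases are modelled against DMSO controls.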

Read-out in assay [12]: Monocyte Chemoattractant Protein-1 (MCP1), CCL2 (gene 6347)
The experiment in a line: BSK_4H_MCP1: BioMAP Diversity Plus: 4H Assay for Monocyte Chemoattractant Protein-1 (MCP1) Biomarker Activity (AID 2283018). The note with it: primary human endothelial cells (HUVEC); actives raise or lower the signal. The method, boiled down: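 ELISA read-out of MCP-1 from human vascular endothelial primary cells taken at 24 hours after compound exposure. Activity was fitted in both directions relative to DMSO, which served as negative control.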

Read-out in assay [13]: Human Leukocyte Antigen - DR isotype (HLADR), HLA-DRA (gene 3122)
The experiment in a line: BSK_3C_HLADR: BioMAP Diversity Plus: 3C Assay for Human Leukocyte Antigen - DR isotype (HLADR) Biomarker Activity (AID 2283019).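 Further: ELISA of cell-surface HLA-DR on HUVEC 24 h after dosing.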 The note with it: primary human endothelial cells (HUVEC); actives raise or lower the signal. The method, boiled down:
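Endothelial cells from human umbilical vein are treated with test chemical; after 24 h, HLA-DR levels are measured by ELISA. Data are fitted in both directions using DMSO as the baseline.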

Read-out in assay [14]: Intercellular Adhesion Molecule 1 (ICAM1), ICAM1 (gene 3383)
Put plainly: BSK_3C_ICAM1: BioMAP Diversity Plus: 3C Assay for Intercellular Adhesion Molecule 1 (ICAM1) Biomarker Activity (AID 2283003). The note with it: primary human endothelial cells (HUVEC); actives raise or lower the signal. The method, boiled down: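 ICAM-1 levels measured by ELISA after HUVEC cultures in the 3C system had been dosed for 24 h. Gain or loss of signal relative to DMSO was fitted in both directions.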

Assay [15] has as its target human Retinoic Acid Receptor beta (RARb), RARB (gene 5915) (UniProt P10826). The experiment in a line: ATG_RARb_TRANS: Attagene TRANS-FACTORIAL HepG2 Assay for human Retinoic Acid Receptor beta (AID 2283004; active means hit-call score of the fitted dose curve at least 0.9, where 1 is the maximum). The method, boiled down:
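HepG2, transient MRTU transfection, NR–Gal4 chimera, 24 h treatment; RT-PCR plus CE fluorescence detection of reporter mRNA; gain of signal vs DMSO.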

Assay [16] has as its target human RAR-related Orphan Receptor gamma (RORg), RORC (gene 6097) (UniProt P51449). Put plainly: ATG_RORg_TRANS: Attagene TRANS-FACTORIAL HepG2 Assay for human RAR-related Orphan Receptor gamma (RORg) (AID 2283011; active means hit-call score of the fitted dose curve at least 0.9, where 1 is the maximum). The method, boiled down:
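Activity is scored as increase in GAL4-UAS reporter mRNA over DMSO, detected by fluorescent RT-PCR and capillary electrophoresis in HepG2 cells transiently expressing a RORg-Gal4 chimera, 24 h after dosing.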

Assay [17] deals with Retinoic acid receptor alpha (Homo sapiens) (UniProt P10276). Put plainly: ATG_RARa_TRANS: Attagene TRANS-FACTORIAL HepG2 Assay for human Retinoic Acid Receptor alpha (RARa) (AID 2283005; active means hit-call score of the fitted dose curve at least 0.9, where 1 is the maximum;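 on AC50: potency for increased reporter signal meaning RARa activation over DMSO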). The method, boiled down: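 HepG2 cells transiently transfected with multiple reporter units expressing chimeric RARα-GAL4 fusion, with GAL4-UAS-driven reporters. After 24 h compound exposure, reporter mRNA induction quantified by RT-PCR and capillary electrophoresis with fluorescent labeling; gain-of-signal fitted relative to DMSO control.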

The target of assay [18] is human Thyroid Receptor alpha (THRa1), THRA (gene 7067) (UniProt P10827). Put plainly: ATG_THRa1_TRANS: Attagene TRANS-FACTORIAL HepG2 Assay for human Thyroid Receptor alpha (THRa1) (AID 2283014; active means hit-call score of the fitted dose curve at least 0.9, where 1 is the maximum). The method, boiled down:
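First, HepG2 cells receive multiple GAL4-UAS reporter units and the chimeric receptor. They are then dosed for 24 h, after which RNA is reverse-transcribed, amplified, labelled, HpaI-cut and sized by capillary electrophoresis; gain relative to DMSO is scored.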

For assay [19], the target named is human Retinoic Acid Receptor gamma (RARg), RARG (gene 5916) (UniProt P13631). Put plainly: ATG_RARg_TRANS: Attagene TRANS-FACTORIAL HepG2 Assay for human Retinoic Acid Receptor gamma (RARg) (AID 2283009; active means hit-call score of the fitted dose curve at least 0.9, where 1 is the maximum). The method, boiled down:
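Transient transfection of HepG2 with multi-reporter constructs, then 24 h chemical treatment. Total RNA isolated, reverse-transcribed, PCR-amplified, fluorescently labelled and resolved by capillary electrophoresis; activity scored as mRNA induction versus DMSO.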

Each structure is given as a SMILES string. Results filed as inconclusive are left out. Calls of active or inactive are those of the source. How the source made its calls, unless noted: active means hit-call score of the fitted dose curve at least 0.9, where 1 is the maximum; inactive means score below 0.9.

This is an account of results in PubChem BioAssay (EPA / NIEHS).

What is called AC50 is the concentration giving half of the maximal activity seen.

Sequence of human RAR-related Orphan Receptor gamma (RORg), RORC (gene 6097) (P51449 whole entry, looked up, the tested form may be a part): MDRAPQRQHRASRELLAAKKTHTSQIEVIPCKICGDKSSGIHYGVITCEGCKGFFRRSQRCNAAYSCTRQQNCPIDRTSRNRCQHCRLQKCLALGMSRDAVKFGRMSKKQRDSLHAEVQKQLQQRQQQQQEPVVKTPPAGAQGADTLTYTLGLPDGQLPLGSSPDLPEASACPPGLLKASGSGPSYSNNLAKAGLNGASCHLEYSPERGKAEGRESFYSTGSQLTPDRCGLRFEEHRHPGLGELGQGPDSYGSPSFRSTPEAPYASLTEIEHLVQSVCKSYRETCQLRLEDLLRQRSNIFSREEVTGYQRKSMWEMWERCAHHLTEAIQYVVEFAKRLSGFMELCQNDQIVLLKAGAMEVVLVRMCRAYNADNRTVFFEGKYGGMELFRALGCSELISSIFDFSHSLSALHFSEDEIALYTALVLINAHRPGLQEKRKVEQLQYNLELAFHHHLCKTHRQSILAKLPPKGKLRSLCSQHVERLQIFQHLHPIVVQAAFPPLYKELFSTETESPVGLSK
Sequence of E-selectin (Homo sapiens) (P16581 whole entry, looked up): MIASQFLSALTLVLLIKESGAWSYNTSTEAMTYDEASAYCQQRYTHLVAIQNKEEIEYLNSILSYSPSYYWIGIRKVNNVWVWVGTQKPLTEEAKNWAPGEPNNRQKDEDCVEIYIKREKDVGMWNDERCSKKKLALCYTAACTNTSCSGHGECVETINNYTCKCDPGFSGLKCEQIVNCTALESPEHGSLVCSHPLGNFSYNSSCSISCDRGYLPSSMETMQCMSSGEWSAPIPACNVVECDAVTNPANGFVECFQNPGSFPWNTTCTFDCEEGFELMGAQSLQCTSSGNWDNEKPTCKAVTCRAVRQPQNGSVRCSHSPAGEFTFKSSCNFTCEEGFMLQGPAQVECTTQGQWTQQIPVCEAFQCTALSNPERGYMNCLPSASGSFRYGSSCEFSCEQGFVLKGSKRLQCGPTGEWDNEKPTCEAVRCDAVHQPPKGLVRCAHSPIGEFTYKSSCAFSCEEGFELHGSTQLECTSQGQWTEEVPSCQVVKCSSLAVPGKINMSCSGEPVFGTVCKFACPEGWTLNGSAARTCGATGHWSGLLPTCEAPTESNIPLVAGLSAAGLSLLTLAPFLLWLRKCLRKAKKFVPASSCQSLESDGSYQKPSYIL
Sequence of human Thyroid Receptor alpha (THRa1), THRA (gene 7067) (P10827 whole entry, looked up, the tested form may be a part): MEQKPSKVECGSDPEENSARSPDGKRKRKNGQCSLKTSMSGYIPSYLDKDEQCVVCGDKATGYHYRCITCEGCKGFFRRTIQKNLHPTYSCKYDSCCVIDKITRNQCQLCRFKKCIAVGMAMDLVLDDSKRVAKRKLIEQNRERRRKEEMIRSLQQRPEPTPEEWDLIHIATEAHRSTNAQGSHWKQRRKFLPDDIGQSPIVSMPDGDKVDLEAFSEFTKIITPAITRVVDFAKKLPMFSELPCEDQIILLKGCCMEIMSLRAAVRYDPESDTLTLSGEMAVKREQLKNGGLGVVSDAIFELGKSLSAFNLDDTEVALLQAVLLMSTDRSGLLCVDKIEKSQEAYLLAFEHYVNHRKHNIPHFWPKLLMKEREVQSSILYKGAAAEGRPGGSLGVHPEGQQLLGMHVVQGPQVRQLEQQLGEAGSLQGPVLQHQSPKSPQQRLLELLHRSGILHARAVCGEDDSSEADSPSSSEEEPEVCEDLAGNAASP
Sequence of human Retinoic Acid Receptor beta (RARb), RARB (gene 5915) (P10826 whole entry, looked up, the tested form may be a part): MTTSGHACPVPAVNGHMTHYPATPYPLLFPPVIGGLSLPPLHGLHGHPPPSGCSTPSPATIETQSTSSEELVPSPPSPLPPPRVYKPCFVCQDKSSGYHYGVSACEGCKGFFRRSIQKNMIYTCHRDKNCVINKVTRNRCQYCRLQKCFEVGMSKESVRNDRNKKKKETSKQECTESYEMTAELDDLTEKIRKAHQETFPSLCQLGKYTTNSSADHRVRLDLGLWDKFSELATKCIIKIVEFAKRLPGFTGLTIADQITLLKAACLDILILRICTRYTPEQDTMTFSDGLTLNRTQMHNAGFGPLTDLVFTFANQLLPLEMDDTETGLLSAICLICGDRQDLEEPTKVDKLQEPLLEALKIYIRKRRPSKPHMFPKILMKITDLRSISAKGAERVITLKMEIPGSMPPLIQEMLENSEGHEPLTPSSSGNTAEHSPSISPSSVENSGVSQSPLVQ
Sequence of human Retinoid X Receptor beta (RXRb), RXRB (gene 6257) (P28702 whole entry, looked up, the tested form may be a part): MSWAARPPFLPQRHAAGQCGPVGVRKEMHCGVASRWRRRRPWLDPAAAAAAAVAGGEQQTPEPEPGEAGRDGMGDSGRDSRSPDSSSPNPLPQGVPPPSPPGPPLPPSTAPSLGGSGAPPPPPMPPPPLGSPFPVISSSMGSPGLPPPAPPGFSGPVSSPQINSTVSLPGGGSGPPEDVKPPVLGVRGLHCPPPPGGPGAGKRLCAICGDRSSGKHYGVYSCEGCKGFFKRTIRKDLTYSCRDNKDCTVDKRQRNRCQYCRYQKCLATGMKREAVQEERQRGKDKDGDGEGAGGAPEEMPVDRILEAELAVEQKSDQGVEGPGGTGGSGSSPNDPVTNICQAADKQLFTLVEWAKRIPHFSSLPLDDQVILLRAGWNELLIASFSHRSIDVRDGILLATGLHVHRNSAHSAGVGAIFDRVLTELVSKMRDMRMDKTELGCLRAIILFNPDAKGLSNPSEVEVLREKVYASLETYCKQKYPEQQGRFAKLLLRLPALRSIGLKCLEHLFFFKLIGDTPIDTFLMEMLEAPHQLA
Sequence of Nuclear receptor subfamily 1 group I member 2 (Homo sapiens) (O75469 whole entry, looked up, the tested form may be a part): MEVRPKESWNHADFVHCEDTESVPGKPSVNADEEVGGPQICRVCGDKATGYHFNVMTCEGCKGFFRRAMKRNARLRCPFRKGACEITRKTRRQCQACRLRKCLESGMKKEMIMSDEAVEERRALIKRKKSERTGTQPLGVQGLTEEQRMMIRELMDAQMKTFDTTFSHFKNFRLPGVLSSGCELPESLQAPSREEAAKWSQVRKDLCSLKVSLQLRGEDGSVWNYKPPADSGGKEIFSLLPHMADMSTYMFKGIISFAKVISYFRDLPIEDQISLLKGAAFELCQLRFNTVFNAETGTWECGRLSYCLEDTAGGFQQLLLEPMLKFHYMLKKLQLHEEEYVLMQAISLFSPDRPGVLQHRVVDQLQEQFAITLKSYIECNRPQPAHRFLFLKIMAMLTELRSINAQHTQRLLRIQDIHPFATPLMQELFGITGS
Sequence of Retinoic acid receptor RXR-alpha (Homo sapiens) (P19793 whole entry, looked up, the tested form may be a part): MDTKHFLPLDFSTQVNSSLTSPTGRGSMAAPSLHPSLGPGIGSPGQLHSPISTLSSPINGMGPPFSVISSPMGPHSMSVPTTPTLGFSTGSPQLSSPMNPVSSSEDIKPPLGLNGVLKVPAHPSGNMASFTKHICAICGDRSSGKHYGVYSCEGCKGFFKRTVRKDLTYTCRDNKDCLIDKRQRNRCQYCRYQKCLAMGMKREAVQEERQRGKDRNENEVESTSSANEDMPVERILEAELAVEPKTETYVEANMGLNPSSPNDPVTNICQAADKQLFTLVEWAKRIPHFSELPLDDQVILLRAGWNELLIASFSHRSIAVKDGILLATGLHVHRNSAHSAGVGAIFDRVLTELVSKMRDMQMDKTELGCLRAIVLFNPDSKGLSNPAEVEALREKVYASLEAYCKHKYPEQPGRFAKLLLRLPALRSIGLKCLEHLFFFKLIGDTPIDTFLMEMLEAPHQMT
Sequence of Peroxisome proliferator-activated receptor gamma (Homo sapiens) (P37231 whole entry, looked up): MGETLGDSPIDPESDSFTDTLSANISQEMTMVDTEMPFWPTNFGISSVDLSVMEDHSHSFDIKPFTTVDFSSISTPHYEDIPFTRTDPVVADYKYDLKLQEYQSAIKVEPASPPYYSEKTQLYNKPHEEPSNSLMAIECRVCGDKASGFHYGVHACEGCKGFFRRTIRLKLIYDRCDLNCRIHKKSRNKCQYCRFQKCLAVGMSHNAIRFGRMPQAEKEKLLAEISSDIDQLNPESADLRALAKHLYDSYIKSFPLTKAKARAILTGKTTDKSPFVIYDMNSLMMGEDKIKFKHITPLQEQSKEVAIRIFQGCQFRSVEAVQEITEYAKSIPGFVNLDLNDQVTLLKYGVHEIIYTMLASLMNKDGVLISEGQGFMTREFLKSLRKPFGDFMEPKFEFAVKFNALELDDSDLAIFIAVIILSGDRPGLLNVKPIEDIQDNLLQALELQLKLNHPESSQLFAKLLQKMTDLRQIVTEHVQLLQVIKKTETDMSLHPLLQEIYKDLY
Sequence of human Retinoic Acid Receptor gamma (RARg), RARG (gene 5916) (P13631 whole entry, looked up): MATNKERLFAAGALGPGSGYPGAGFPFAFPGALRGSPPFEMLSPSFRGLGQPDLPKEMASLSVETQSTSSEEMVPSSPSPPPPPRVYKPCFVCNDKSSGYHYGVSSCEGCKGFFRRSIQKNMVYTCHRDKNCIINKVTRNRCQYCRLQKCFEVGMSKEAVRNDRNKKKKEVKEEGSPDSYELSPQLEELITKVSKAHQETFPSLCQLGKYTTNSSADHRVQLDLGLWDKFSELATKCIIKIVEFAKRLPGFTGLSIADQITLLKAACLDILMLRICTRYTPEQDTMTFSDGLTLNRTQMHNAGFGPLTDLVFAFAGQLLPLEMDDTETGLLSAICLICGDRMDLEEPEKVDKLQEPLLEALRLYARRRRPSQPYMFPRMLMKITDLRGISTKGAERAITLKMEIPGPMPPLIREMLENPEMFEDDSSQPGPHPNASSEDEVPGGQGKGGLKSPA
Sequence of Retinoic acid receptor alpha (Homo sapiens) (P10276 whole entry, looked up, the tested form may be a part): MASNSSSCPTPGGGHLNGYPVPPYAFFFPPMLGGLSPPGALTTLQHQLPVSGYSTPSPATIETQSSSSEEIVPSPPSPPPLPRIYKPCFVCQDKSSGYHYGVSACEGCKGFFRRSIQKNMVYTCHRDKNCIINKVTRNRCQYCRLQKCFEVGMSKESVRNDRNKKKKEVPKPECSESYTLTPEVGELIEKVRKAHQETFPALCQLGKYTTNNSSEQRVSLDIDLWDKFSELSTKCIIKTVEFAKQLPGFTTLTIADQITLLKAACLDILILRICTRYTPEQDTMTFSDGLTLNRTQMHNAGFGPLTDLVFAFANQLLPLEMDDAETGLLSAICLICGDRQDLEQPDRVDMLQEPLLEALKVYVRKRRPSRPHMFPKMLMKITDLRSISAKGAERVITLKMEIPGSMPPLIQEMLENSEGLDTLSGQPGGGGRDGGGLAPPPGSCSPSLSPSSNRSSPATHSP

In the case of `C[Si](Cn1cncn1)(c1ccc(F)cc1)c1ccc(F)cc1`, the outcome in [1], in assay [2], in assay [3], in assay [4], in [6] and in assay [7] was inactive. The call in assay [8], in assay [9], in assay [10], in [11], in [12] and in assay [13] was inactive. Moreover, in assay [5], the half-maximal activity concentration (AC50) was 48.5 µM (active).

For the molecule `CCc1cnc(C2=NC(C)(C(C)C)C(=O)N2)c(C(=O)O)c1` (stereo unspecified), the outcome in assay [1], in assay [2], in assay [14], in [15], in assay [4] and in assay [5] was inactive. Also, the molecule was called inactive in assay [16], in [9], in assay [10], in [11], in assay [12] and in assay [13].

Take `S=C1NCCN1`: the result in assay [1], in assay [2], in assay [14], in assay [15], in [4] and in assay [5] was inactive. Besides, the molecule was classed as inactive in assay [6], in [16], in assay [8], in assay [9], in assay [11] and in assay [12]. In addition, the outcome in assay [13] was inactive.

In the case of `COc1cccc(C(=O)NN(C(=O)c2cc(C)cc(C)c2)C(C)(C)C)c1C`, the result in assay [1], in assay [2], in assay [15], in [17], in assay [4] and in [5] was inactive. For the same molecule, the molecule was classed as inactive in assay [6], in assay [9], in assay [11], in [12] and in assay [13].

Regarding `CCCCOC(=O)c1ccccc1C(=O)O`, the result in [1], in assay [2], in assay [3], in assay [4], in [5] and in assay [16] was inactive. In addition, the molecule was called inactive in [7], in assay [8], in assay [18], in assay [9], in [11] and in assay [12]. Besides, the outcome in assay [13] was inactive.

With `O=C(O)c1cc(Oc2ccc(C(F)(F)F)cc2Cl)ccc1[N+](=O)[O-]`, the result in [1], in [2], in assay [14], in [15], in [4] and in [6] was inactive. Besides, the molecule was classed as inactive in assay [19], in [16], in assay [7], in assay [8], in assay [18] and in [9]. Moreover, the result in [11], in [12] and in assay [13] was inactive. The AC50 in assay [17] is 2.9 µM (active); in [5], 37.1 µM (active).

As to `CCc1cccc(C)c1N(C(=O)CCl)C(C)COC` (stereo unspecified), the result in assay [1], in assay [2], in assay [15], in assay [4], in assay [6] and in assay [8] was inactive. Moreover, the outcome in assay [9], in [11], in [12] and in [13] was inactive. The AC50 in [5] is 13.5 µM (active).

Take `COc1cc(OC)nc(Sc2cccc(Cl)c2C(=O)O)n1`: the outcome in assay [1], in assay [2], in [4], in assay [5], in assay [16] and in assay [8] was inactive. In addition, the result in [18], in assay [9], in assay [10], in assay [11], in assay [12] and in [13] was inactive.

On to `Cc1ccn2nc(S(=O)(=O)Nc3c(F)cccc3F)nc2n1`, for which the result in assay [1], in assay [2], in [4], in assay [5], in [6] and in assay [19] was inactive. For the same molecule, the result in [16], in [7], in assay [8], in [9], in assay [10] and in assay [11] was inactive. The result in assay [12] and in assay [13] was inactive.
